The text below walks through data of PubChem BioAssay (NCATS).

Records with an inconclusive call do not appear. Calls of active or inactive are those of the source. Unless noted, the call rests on the fitted dose curve; in most records, active means well fitted curve in the direction sought with a large enough effect; inconclusive means small, poorly fitted or top-dose-only effect, or another doubt; inactive means no such curve, though single readings can be large; an effect the other way counts as inactive or inconclusive.

Assay [1] is described as follows: qHTS profiling for inhibitors of Plasmodium falciparum proliferation (AID 504749). Further: nearly all actives have a fitted effect of over 60% in size. Further: potency means the concentration at half of the fitted maximal effect.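 On activity, negative = inhibition: 0% = DMSO vehicle and full inhibition = artemisinin control.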 To be noted: P. falciparum in erythrocytes, SYBR Green DNA, 72 h, at 28.7 µM (top of the series). A digest of the protocol: (§1)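 Fluorescence of SYBR Green-bound parasite DNA, read at 485/535 nm, served as the growth measure. Infected erythrocytes were cultured with compound 72 h; artemisinin (0.29 uM) and DMSO wells defined the normalization range.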
A general note: In qHTS, concentration-response curves come from the screen itself.

The subject of another assay is 3D7. The assay is described as above. The settings on record: P. falciparum in erythrocytes, SYBR Green DNA, 72 h; series mostly up to 28.7 µM. The gist of the method:
as §1

The next assay relates to 7G8. The assay is described as above. The settings on record: P. falciparum in erythrocytes, SYBR Green DNA, 72 h; series mostly up to 28.7 µM. A digest of the protocol:
as §1

Another assay concerns AA1029. The description is as above. To be noted: P. falciparum in erythrocytes, SYBR Green DNA, 72 h; series mostly up to 28.7 µM. A digest of the protocol:
as §1

A further assay deals with AS120. Described as above. The settings on record: P. falciparum in erythrocytes, SYBR Green DNA, 72 h; series mostly up to 28.7 µM. A digest of the protocol: as §1
Another assay relates to ATS189. The description is as above. The settings on record: P. falciparum in erythrocytes, SYBR Green DNA, 72 h; series mostly up to 28.7 µM. The gist of the method:
as §1

The next assay concerns ATS95. The assay is described as above. To be noted: P. falciparum in erythrocytes, SYBR Green DNA, 72 h; series mostly up to 28.7 µM. The gist of the method:
as §1

For another assay, the system named is C2A. Described as above. To be noted: P. falciparum in erythrocytes, SYBR Green DNA, 72 h; series mostly up to 28.7 µM. The gist of the method: as §1
In a further assay the test system is CP185. The assay is described as above. The settings on record: P. falciparum in erythrocytes, SYBR Green DNA, 72 h; series mostly up to 28.7 µM. A digest of the protocol:
as §1

A further assay relates to CP191. The assay is described as above. To be noted: P. falciparum in erythrocytes, SYBR Green DNA, 72 h; series mostly up to 28.7 µM. A digest of the protocol: as §1
The nature of assay [2]: qHTS drug screen for cell cycle checkpoint inhibitors in PARPi-resistant BRCA-mutant ovarian cancer cell lines. (AID 1963452; calls by dose curve). To be noted: PEO1/OlaR viability, CellTiter-Glo luminescence, 96 h, stronger effect = lower value. A digest of the protocol:
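PEO1, PEO4 and PEO1/OlaR ovarian cancer cells, 600 per well, exposed 96 h at 37C to a dilution series. Viability read by CellTiter-Glo luminescence, normalized to DMSO and empty wells; activity summarized as Z-AUC.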

Assay [3] is described as follows: KB-3-1 P-gp reporter qHTS against the NCATS DSHEA and TCM libraries (AID 1919975). Further: 0% is about no effect. To be noted: KB-3-1 parental cells, CellTiter-Glo luminescence viability, 72 h; series mostly up to 26.1 µM. The gist of the method: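 Parental KB-3-1 cells, 500 cells/well, in DMEM with 10% FBS, exposed 72 h at 37 C to compounds in concentration-response. Viability read by CellTiter-Glo luminescence after 30 min at room temperature.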

The target in assay [4] is Cytochrome P450 1A2 (Homo sapiens) (UniProt P05177). The experiment in a line: qHTS for inhibitors of CYPIA2 against the NCATS DSHEA and TCM libraries (AID 1919976). Further: on the % scale 0 is the no-effect control and ±100 the full control effect. The settings on record: recombinant CYP1A2 enzyme activity, luminescence; series mostly up to 37 µM. The gist of the method:
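Luminescence read-out: pro-luciferin converted to D-luciferin by CYP1A2, detected with P450-Glo reagent after 30 min RT. Enzyme plus substrate got compounds for 15 min RT; NADPH regeneration solution (final 1x) started a 30-45 min reaction, light-protected.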

Assay [5] can be described thus: KB-8-5-11 P-gp reporter qHTS against the NCATS DSHEA and TCM libraries (AID 1919977). Further: 0% is about no effect. The settings on record: KB-8-5-11 cells; series mostly up to 26.1 µM. The gist of the method:
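P-gp-overexpressing KB-8-5-11 cells were screened in colchicine-free medium at 500 cells/well, as a titration series. Cells were exposed for 72 h at 37C. Viability was read by CellTiter-Glo luminescence after 30 min at room temperature.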

Assay [6] is described as follows: qHTS Counterscreen for compound interference against the NCATS DSHEA and TCM libraries (AID 1919978).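 Further: compounds preincubated with 1 µM D-luciferin or buffer before detection reagent; % of control where 0% means no effect.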 To be noted: firefly luciferase detection reagent interference, luminescence. The gist of the method: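 Firefly luciferase detection reagent was added after compounds (19.5 nM–39.8 uM final) had been incubated 15 min at room temperature with 1 uM D-luciferin or with 100 mM phosphate buffer alone. Luminescence was read after 30 min at room temperature.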

A short description of assay [7]: Dual reporter qHTS for agonist of Pregnane X Receptor (hPXR) against the NCATS DSHEA and TCM libraries: Fluorescence readout (AID 1920058). Further: 0% is about no effect. The settings on record: PXR dual reporter cells; series mostly up to 40 µM. A digest of the protocol:
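Fluorescence read-out for cell viability: CellTiter-Fluor, 1 h at 37 °C, Ex/Em 405/540 nm. This followed ~24 h treatment of hPXR-Luc HepG2 cells with substances in agonist mode.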

Assay [8] concerns the target Nuclear receptor subfamily 1 group I member 2 (Homo sapiens) (UniProt O75469). The experiment in a line: Dual reporter qHTS for agonist of Pregnane X Receptor (hPXR) against the NCATS DSHEA and TCM libraries: Luminescence readout (AID 1920059). Further: 0% is about no effect. To be noted: hPXR dual reporter cells, luciferase luminescence agonist; series mostly up to 40 µM. The gist of the method: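 hPXR-LucHepG2 cells in phenol red-free DMEM with 5% charcoal-stripped FBS, 2000 cells/well, attached 5 h, then exposed 24 h at 37C to compounds; rifampicin as positive agonist control (2.8 nM–92 uM). Luciferase luminescence read.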

The target is the same in assay [9]. The assay can be described thus: Dual reporter qHTS for antagonist of Pregnane X Receptor (hPXR) against the NCATS DSHEA and TCM libraries: Luminescence Readout (AID 1920060).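 Further: HepG2 cells carrying hPXR luciferase reporter stimulated with rifampicin at 2 µM; 0% is about no effect.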 The settings on record: hPXR dual reporter cells, luciferase luminescence, antagonist mode; series mostly up to 40 µM. A digest of the protocol:
(§2)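 In antagonist mode, 2 uM rifampicin was added to hPXR-Luc HepG2 cells alongside test substances, incubated 24 h at 37 C; luminescence gave reporter activity, and CellTiter-Fluor fluorescence (405/540 nm) gave viability.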

Assay [10] can be described thus: Dual reporter qHTS for antagonist of Pregnane X Receptor (hPXR) against the NCATS DSHEA and TCM libraries: Fluorescence Readout (AID 1920061). Further: 0% is about no effect. The settings on record: PXR dual reporter cells, antagonist mode; series mostly up to 40 µM. A digest of the protocol: as §2
For assay [11], the target named is Cytochrome P450 2C19 (Homo sapiens) (UniProt P33261). The assay can be described thus: qHTS for inhibitors of CYP2C19 against the NCATS DSHEA and TCM libraries (AID 1919974). Further: on the % scale 0 is the no-effect control and ±100 the full control effect. To be noted: CYP2C19 enzyme inhibition, luminescence qHTS; series mostly up to 34.1 µM. The gist of the method: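 Substances were tested against enzyme with a pro-luciferin substrate; minus-enzyme wells served as background. After NADPH-initiated oxidation (30-45 min, RT), light was generated with P450-Glo reagent.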

Where [12] appears, read: measured here: PEO1 parental Z-AUC.

Chain of Nuclear receptor subfamily 1 group I member 2 (Homo sapiens) (O75469 whole entry, looked up): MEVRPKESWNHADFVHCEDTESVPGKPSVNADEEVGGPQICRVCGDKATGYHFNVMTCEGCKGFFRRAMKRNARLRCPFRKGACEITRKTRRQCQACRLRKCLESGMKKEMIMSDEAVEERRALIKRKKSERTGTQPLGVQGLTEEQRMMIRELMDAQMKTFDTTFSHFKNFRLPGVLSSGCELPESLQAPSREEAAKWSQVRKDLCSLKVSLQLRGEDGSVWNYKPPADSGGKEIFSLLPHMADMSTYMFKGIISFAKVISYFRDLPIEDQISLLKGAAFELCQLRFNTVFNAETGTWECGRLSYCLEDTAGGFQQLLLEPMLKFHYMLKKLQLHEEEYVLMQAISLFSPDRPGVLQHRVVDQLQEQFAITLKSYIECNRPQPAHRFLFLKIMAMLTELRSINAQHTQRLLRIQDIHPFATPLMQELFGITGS
Chain of Cytochrome P450 1A2 (Homo sapiens) (P05177 whole entry, looked up): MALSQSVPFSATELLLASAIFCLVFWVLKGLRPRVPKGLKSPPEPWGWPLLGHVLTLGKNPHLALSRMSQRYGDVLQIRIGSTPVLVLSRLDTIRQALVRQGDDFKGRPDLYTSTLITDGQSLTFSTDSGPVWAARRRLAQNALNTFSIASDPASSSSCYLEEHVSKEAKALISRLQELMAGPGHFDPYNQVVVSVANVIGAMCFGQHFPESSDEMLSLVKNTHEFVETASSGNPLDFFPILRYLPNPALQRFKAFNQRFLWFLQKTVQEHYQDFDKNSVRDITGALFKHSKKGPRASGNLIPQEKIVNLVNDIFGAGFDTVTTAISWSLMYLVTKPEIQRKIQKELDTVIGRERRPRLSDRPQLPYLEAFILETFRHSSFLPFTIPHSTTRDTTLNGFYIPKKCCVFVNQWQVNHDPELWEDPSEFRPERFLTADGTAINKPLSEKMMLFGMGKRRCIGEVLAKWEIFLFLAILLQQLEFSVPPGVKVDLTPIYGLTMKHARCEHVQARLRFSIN
Chain of Cytochrome P450 2C19 (Homo sapiens) (P33261 whole entry, looked up): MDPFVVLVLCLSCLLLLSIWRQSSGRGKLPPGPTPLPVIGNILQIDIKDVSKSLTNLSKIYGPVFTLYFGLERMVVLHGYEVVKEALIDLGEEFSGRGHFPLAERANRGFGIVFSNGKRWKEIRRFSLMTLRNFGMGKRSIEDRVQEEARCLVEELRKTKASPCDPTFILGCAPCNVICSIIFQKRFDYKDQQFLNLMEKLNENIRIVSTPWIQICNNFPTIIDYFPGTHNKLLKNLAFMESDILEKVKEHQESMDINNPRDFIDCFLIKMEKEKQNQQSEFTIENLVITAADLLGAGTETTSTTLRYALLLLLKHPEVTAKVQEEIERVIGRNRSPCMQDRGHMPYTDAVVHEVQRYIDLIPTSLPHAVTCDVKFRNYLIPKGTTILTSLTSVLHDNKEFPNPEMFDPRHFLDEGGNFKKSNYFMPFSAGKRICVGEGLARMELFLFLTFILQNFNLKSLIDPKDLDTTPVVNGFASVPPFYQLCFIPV

Regarding `CC(C)CCON=O`, the activity, negative = inhibition in assay [1] (parasite line A) was -1.57% (inactive); in assay [1] (parasite line B) it was -11.8% (inactive). Besides, the Potency entry with 3D7, with 7G8, in the assay with AA1029, in the assay on AS120, in the assay on ATS189 and in the assay on ATS95 was “inactive” throughout. Moreover, the Potency entry in the assay with C2A, with CP185 and in the assay with CP191 was “inactive” in each case.
Turning to `CC(=O)c1c(O)c(C)c(O)c(Cc2c(O)c3c(c(C(=O)/C=C/c4ccccc4)c2O)OC(C)(C)C=C3)c1O`, the Z-AUC is 1.03 (inactive) in assay [2], 0.667 in [2] (setting [12]) and 0.636 in assay [2] (measured here: PEO4 Z-AUC).
Consider `CCOc1ccc2c3c1O[C@H]1[C@@H](O)C=C[C@H]4[C@@H](C2)N(C)CC[C@@]341`, for which the activity, negative = inhibition is 0.925% (inactive) in assay [1] (parasite line A) and -4.11% (inactive) in assay [1] (parasite line B). Moreover, the Potency result in the assay with 3D7, in the assay with 7G8, with AA1029, with AS120, in the assay on ATS189 and in the assay with ATS95 was “inactive” throughout. Also, the Potency result in the assay on C2A, in the assay with CP185 and with CP191 was “inactive” throughout.
Regarding `Cc1sc2ccccc2c1CC1=NCCN1`, the activity, negative = inhibition is 5.82% (inactive) in [1] (parasite line A) and -2.48% (inactive) in assay [1] (parasite line B). Further, the Potency entry with 3D7, in the assay with AA1029, in the assay with AS120, in the assay on ATS189, in the assay on ATS95 and in the assay with C2A was “inactive” throughout. Further, the Potency entry in the assay with CP185 is “inactive”. In addition, the Potency in the assay with 7G8 was 10 µM (active).
Consider `CCCCCl`, for which the activity, negative = inhibition in assay [1] (parasite line A) is 1.32% (inactive); in assay [1] (parasite line B), 10.6% (inactive). Further, the Potency entry with 3D7, in the assay on 7G8, in the assay on AA1029, with AS120, in the assay with ATS189 and with ATS95 was “inactive” in each case. For the same compound, the Potency result in the assay with C2A, in the assay on CP185 and in the assay on CP191 was “inactive” throughout.
Regarding `COc1cc(C)[nH]c(=O)c1CNC(=O)c1c(C)n([C@H](C)C2CCOCC2)c2ccccc12`, the values for the Z-AUC in [2], in assay [2] (setting [12]) and in assay [2] (measured here: PEO4 Z-AUC) were 0.466 (inactive), 0.504 and 0.135, respectively.
For `O=C/C=C/c1ccccc1`, the result in assay [3], in [4], in assay [5], in [7], in assay [8] and in [9] was inactive. The call in assay [10] was inactive. In [6], the max response is 1.86% (inactive). Also, the activity, negative = inhibition was 8.58% (inactive) in [1] (parasite line A) and -11% (inactive) in [1] (parasite line B). Besides, the Potency result in the assay on 3D7, with 7G8, with AA1029, with AS120, with ATS189 and with ATS95 was “inactive” each time. Further, the Potency entry with C2A, in the assay on CP185 and in the assay with CP191 was “inactive” in each case.
On to `C=C[C@H]1CN2CC[C@H]1C[C@@H]2[C@@H](O)c1ccnc2ccccc12`, for which the Z-AUC in assay [2] is 1.32 (inactive); in [2] (setting [12]) it was 0.858; in assay [2] (measured here: PEO4 Z-AUC), 1.06.
`C=CCN1CC[C@]23c4c5ccc(O)c4O[C@H]2[C@@H](O)C=C[C@H]3[C@H]1C5`: the activity, negative = inhibition in [1] (parasite line A) is -14.2% (inactive); in assay [1] (parasite line B), 6.2% (inactive). Moreover, the Potency result in the assay on 3D7, in the assay with 7G8, with AA1029, in the assay with AS120, in the assay with ATS189 and in the assay with ATS95 was “inactive” in each case. For the same compound, the Potency result with C2A, in the assay on CP185 and in the assay on CP191 was “inactive” throughout.
In the case of `CNC(C)C(O)c1ccc(O)cc1` (stereo unspecified), the Potency entry (in [11]; with 3D7; in the assay on 7G8; in the assay on AA1029; with AS120; in the assay with ATS189) was “inactive” each time. Also, the Potency result with ATS95, in the assay on C2A, in the assay on CP185 and with CP191 was “inactive” each time. Further, the result in assay [3], in assay [4], in assay [5], in assay [7], in assay [8] and in assay [10] was inactive. Moreover, the max response in assay [6] was -3.49% (inactive). Besides, the activity, negative = inhibition in assay [1] (parasite line A) was 5.26% (inactive); in [1] (parasite line B) it was -1.7% (inactive).
